In PubChem BioAssay (NCI) one finds growth data, which are given here for 13 compounds.

Structures are written as SMILES. Values joined by “and” are separate entries in the source; they are usually repeats but may differ in a detail not shown here. Equal values may be shown once. The panel holds about 83,000 compounds, 20% with a hit somewhere; the sample as a whole holds those more often.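 Activity criterion: percent growth below 10, measured after cells in 96-well plates were exposed to a single compound concentration for 48 hours.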 Active and inactive are the calls of the source.

Among the test systems are DU-145 prostate; K-562 leukemia; MALME-3M melanoma; MDA-MB-231 breast; RXF 393 renal; SF-268 CNS; SF-539 CNS; UACC-257 melanoma; M14 melanoma; SF-295 CNS.
What all share (assay): NCI-60 one-dose screen, 48 h (100 = growth as untreated, 0 = no growth, -100 = all killed)
Common to all, as to details: 10 µM

Turning to `COc1cc2c(c(OC)c1OC)-c1ccc(O)c(=O)cc1[C@@H](NC(C)=O)CC2`, the growth was 61.5% (inactive) with DU-145 prostate; 46.8% (inactive) in the assay on K-562 leukemia; 79.8% (inactive) with MALME-3M melanoma; 72.2% (inactive) in the assay on MDA-MB-231 breast; 59.7% (inactive) in the assay with RXF 393 renal; 47.5% (inactive) in the assay with SF-268 CNS. In addition, the growth was 51.5% (inactive) in the assay with SF-539 CNS, 75.7% (inactive) in the assay on UACC-257 melanoma and 52.7% (inactive) in the assay with M14 melanoma.

`O=C(CBr)Nc1ccccc1`: the growth in the assay on DU-145 prostate is 102% (inactive); in the assay on K-562 leukemia, 39.4% (inactive); in the assay with MALME-3M melanoma it was 54.7% (inactive); in the assay with MDA-MB-231 breast it was 95.3% (inactive); with RXF 393 renal it was 107% (inactive); in the assay with SF-268 CNS, 90.1% (inactive). The growth was 103% (inactive) in the assay with SF-295 CNS, 106% (inactive) with SF-539 CNS, 99.5% (inactive) in the assay on UACC-257 melanoma and 84.4% (inactive) in the assay on M14 melanoma.

Take `CC(=O)[O][Hg][c]1c(C)c(C)cc(C)c1C`: the growth in the assay on DU-145 prostate is -61% (active); in the assay on K-562 leukemia, -10.1% (active); in the assay with MDA-MB-231 breast, -51.5% (active); in the assay on RXF 393 renal it was -45.5% (active); with SF-268 CNS, -74.4% (active); with SF-295 CNS it was 13.6% (inactive). Further, the growth is 41.9% (inactive) in the assay with SF-539 CNS, -64.1% (active) with UACC-257 melanoma and -87% (active) with M14 melanoma.

As for `CS(=N)(=O)CCC(N)C(=O)O` (stereo not given), the growth is 122% (inactive) in the assay with DU-145 prostate; 97.2% (inactive) with K-562 leukemia; 103% (inactive) in the assay on MALME-3M melanoma; 109% (inactive) in the assay on MDA-MB-231 breast; 119% (inactive) in the assay with SF-268 CNS; 97.1% (inactive) in the assay on SF-295 CNS. Besides, the growth is 109% (inactive) in the assay with SF-539 CNS, 105% (inactive) in the assay with UACC-257 melanoma and 108% (inactive) in the assay with M14 melanoma.

With `Cc1ccc(NC(=O)CBr)cc1`, the growth in the assay on DU-145 prostate is 105% (inactive); in the assay on K-562 leukemia it was 70.8% (inactive); in the assay with MALME-3M melanoma it was 87.5% (inactive); in the assay with MDA-MB-231 breast, 95.1% (inactive); with RXF 393 renal, 102% (inactive); in the assay on SF-268 CNS, 104% (inactive). Besides, the values for the growth with SF-295 CNS, in the assay on SF-539 CNS and with M14 melanoma were 103% (inactive), 111% (inactive) and 97.6% (inactive), respectively.

In the case of `CN(C)CC1(N)C(=O)NC(=O)NC1=O`, the growth in the assay on K-562 leukemia is 99.3% (inactive); in the assay with MALME-3M melanoma it was 108% (inactive); in the assay on MDA-MB-231 breast, 98.7% (inactive); in the assay with RXF 393 renal, 101% (inactive); in the assay with SF-268 CNS, 103% (inactive); in the assay on SF-295 CNS it was 98.8% (inactive). Further, the growth in the assay on SF-539 CNS was 99% (inactive); in the assay with UACC-257 melanoma, 87.4% (inactive); in the assay on M14 melanoma, 102% (inactive).

Regarding `O=[N+]([O-])/C=C/c1ccc([N+](=O)[O-])cc1`, the growth was -47.5% (active) and 72.1% (inactive) in the assay on DU-145 prostate; 5.65% (active) and 18.5% (inactive) in the assay on K-562 leukemia; 66.7% (inactive) and 54.6% (inactive) in the assay with MALME-3M melanoma; 66.5% (inactive) and 84.5% (inactive) in the assay on MDA-MB-231 breast; 101% (inactive) with RXF 393 renal; 25.4% (inactive) and 103% (inactive) in the assay on SF-268 CNS. Moreover, the growth in the assay on SF-295 CNS is 76.2% (inactive) and 104% (inactive); in the assay on SF-539 CNS, -27.5% (active) and 75.7% (inactive); in the assay with UACC-257 melanoma, -4.16% (active) and 96.5% (inactive); in the assay on M14 melanoma it was -29.1% (active) and 66.1% (inactive).

As for `NC(=O)c1cc([N+](=O)[O-])c(Cl)c([N+](=O)[O-])c1`, the growth in the assay on DU-145 prostate is 65.5% (inactive); in the assay with MALME-3M melanoma, 71.3% (inactive); with MDA-MB-231 breast it was 92.2% (inactive); in the assay with RXF 393 renal, 93.8% (inactive); in the assay with SF-268 CNS, 101% (inactive); in the assay on SF-295 CNS it was 115% (inactive). In addition, the values for the growth with SF-539 CNS, in the assay with UACC-257 melanoma and in the assay with M14 melanoma were 98.1% (inactive), 105% (inactive) and 78.6% (inactive), respectively.

For `Oc1c(Cl)cc(Cl)c2ccccc12.[Cu+2]`, the growth is 106% (inactive) in the assay on DU-145 prostate; 69% (inactive) with K-562 leukemia; 96.3% (inactive) in the assay with MALME-3M melanoma; 81.4% (inactive) with MDA-MB-231 breast; 103% (inactive) in the assay on RXF 393 renal; 109% (inactive) in the assay with SF-268 CNS. The growth with SF-539 CNS is 108% (inactive); in the assay with UACC-257 melanoma, 113% (inactive); in the assay on M14 melanoma it was 97.9% (inactive).

As to `CC(Cc1ccc2c(c1)OCO2)NN` (stereo not given), the growth was 113% (inactive) in the assay with DU-145 prostate; 82% (inactive) in the assay with K-562 leukemia; 97.2% (inactive) with MALME-3M melanoma; 104% (inactive) with MDA-MB-231 breast; 111% (inactive) in the assay on RXF 393 renal; 100% (inactive) with SF-268 CNS. Further, the figures for the growth in the assay with SF-295 CNS, in the assay on SF-539 CNS and with M14 melanoma were 91% (inactive), 91.9% (inactive) and 96.7% (inactive), respectively.

As to `COc1ccc(/C=C(\C)[N+](=O)[O-])cc1OC`, the growth in the assay on DU-145 prostate was 18.6% (inactive); in the assay with K-562 leukemia it was -9.93% (active); in the assay on MALME-3M melanoma, -72.2% (active); in the assay on MDA-MB-231 breast it was 77.9% (inactive); in the assay with SF-268 CNS it was 12% (inactive); in the assay on SF-295 CNS, 69% (inactive). The figures for the growth with SF-539 CNS, in the assay with UACC-257 melanoma and in the assay on M14 melanoma were 62.8% (inactive), -80.4% (active) and -41.9% (active), respectively.

On to `Cn1c(O)c(N=O)c(=O)n(C)c1=O`, for which the growth was 98.1% (inactive) and 106% (inactive) with DU-145 prostate; 94.1% (inactive) and 95.2% (inactive) in the assay with K-562 leukemia; 99.1% (inactive) and 107% (inactive) in the assay with MALME-3M melanoma; 107% (inactive) and 101% (inactive) with MDA-MB-231 breast; 107% (inactive) and 115% (inactive) in the assay on RXF 393 renal; 92.8% (inactive) and 97.5% (inactive) in the assay on SF-268 CNS. In addition, the growth with SF-295 CNS is 102% (inactive) and 93.7% (inactive); with SF-539 CNS it was 102% (inactive) and 90.7% (inactive); in the assay with UACC-257 melanoma, 99.3% (inactive) and 95.7% (inactive); with M14 melanoma, 111% (inactive) and 102% (inactive).

Regarding `[Cl][Hg][c]1ccc2ccccc2c1`, the growth is -22.1% (active) with DU-145 prostate; -13.1% (active) in the assay on K-562 leukemia; -69.6% (active) in the assay on MDA-MB-231 breast; -97% (active) in the assay on RXF 393 renal; -70.4% (active) in the assay on SF-268 CNS; 17.3% (inactive) in the assay on SF-295 CNS. The values for the growth with SF-539 CNS, in the assay on UACC-257 melanoma and in the assay on M14 melanoma were -13.7% (active), -86.7% (active) and -99.1% (active), respectively.
